A short description of assay [1]: qHTS of pediatric cancer cell lines to identify multiple opportunities for drug repurposing: Primary screen for control Hh wild type fibroblast cells (AID 1347106).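 Further: a drop in luminescence marks cytotoxicity and a rise apparent proliferation; nearly all actives have a fitted effect of over 55% in size.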 The procedure, abridged:
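Viability after 48 h compound treatment at 37C, 500-1,000 cells/well, read as ATP luminescence with CellTiter-Glo. Primary screens used 11-point (MIPE, 0.78 nM-46 µM) or 8-point (NPC, 0.59 nM-46 µM) final concentrations; follow-up screens used 11-point dilutions.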
On the technique in general: In qHTS, concentration-response curves come from the screen itself.

Assay [2] is described as follows: qHTS of pediatric cancer cell lines to identify multiple opportunities for drug repurposing: Primary screen for Rh30 cells (AID 1347107). Further: nearly all actives have a fitted effect of over 75% in size. A digest of the protocol: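 Cells (500-1,000/well) rested 5 h, then received compounds for 48 h; metabolically active cells were measured by CellTiter-Glo luminescence. Final concentrations spanned up to 46 µM (MIPE, 11-point) or 0.59 nM-46 µM (NPC, 8-point) in primary screens, 11-point in follow-ups.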

The nature of assay [3]: qHTS of pediatric cancer cell lines to identify multiple opportunities for drug repurposing: Primary screen for Rh41 cells (AID 1347108).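 Further: luminescence drop marks cytotoxic hits; nearly all actives have a fitted effect of over 70% in size.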 A digest of the protocol:
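Phenotypic viability qHTS, 48 h compound exposure, CellTiter-Glo luminescence read-out; multi-concentration dosing so that potency and efficacy derive directly from the primary screen's curves.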

Consider 15 molecules from PubChem BioAssay (NCATS).

Results filed as inconclusive are left out. Where a call stands in place of a potency, no number is given. The source made the active and inactive calls. The call rests on the fitted dose curve; in most records, active means well fitted curve in the direction sought with a large enough effect; inconclusive means small, poorly fitted or top-dose-only effect, or another doubt; inactive means no such curve, though single readings can be large; an effect the other way counts as inactive or inconclusive.
Further: series mostly up to about 46 µM.

With `O=C(N/N=C/c1ccc([N+](=O)[O-])o1)c1ccc(O)cc1`, the Potency entry in assay [1] and in assay [2] was “inactive” each time.

Regarding `OCCOCCN1CCN(C2=Nc3ccccc3Sc3ccccc32)CC1`, the Potency entry in assay [1], in assay [2] and in assay [3] was “inactive” throughout.

As to `Oc1c(Cl)cc(Cl)c(Cl)c1Cc1c(O)c(Cl)cc(Cl)c1Cl`, the Potency result in assay [1] and in assay [2] was “inactive” in each case.

Regarding `CCCCCCCCNC(C)C(O)c1ccc(SC(C)C)cc1` (configuration not stated), the Potency result in assay [1] is “inactive”.

As to `C[C@]12CCC(=O)C=C1C=C[C@@H]1[C@@H]2CC[C@@]2(C)[C@H]1CC[C@@]21CCC(=O)O1`, the Potency result in assay [1] was “inactive”.

As to `Oc1ccc(Cl)cc1Cc1cc(Cl)ccc1O`, the Potency entry in assay [1] is “inactive”.

`O=C1[C@H](CC[C@H](O)c2ccc(F)cc2)[C@@H](c2ccc(O)cc2)N1c1ccc(F)cc1`: the Potency result in assay [1] and in assay [2] was “inactive” in each case.

For the molecule `CCOC(=O)Nc1ccc2c(c1)N(C(=O)CCN1CCOCC1)c1ccccc1S2`, the Potency entry in assay [1], in assay [2] and in assay [3] was “inactive” in each case.

As to `CC(C)(C)NC[C@H](O)COc1cccc2c1CCCC2=O`, the Potency entry in assay [1] and in assay [2] was “inactive” in each case.

Turning to `C#C[C@]1(OC(C)=O)CC[C@H]2[C@@H]3CCC4=C/C(=N/O)CC[C@@H]4[C@H]3CC[C@@]21CC`, the Potency result in assay [1] and in assay [2] was “inactive” in each case.

Consider `CC(=O)O[C@]1(C(C)=O)CC[C@H]2[C@@H]3C=C(Cl)C4=CC(=O)CC[C@]4(C)[C@H]3CC[C@@]21C`, for which the Potency result in assay [1] and in assay [2] was “inactive” throughout.

For `CC(=O)Nc1ccc(OCC(O)CNC(C)C)cc1` (configuration not stated), the Potency entry in assay [1] and in assay [2] was “inactive” in each case.

For `CN1CCC[C@@H]1CCO[C@](C)(c1ccccc1)c1ccc(Cl)cc1`, the Potency result in assay [1] and in assay [2] was “inactive” in each case.

Turning to `Cc1ccc2c(Br)cc(Br)c(O)c2n1`, the Potency entry in assay [1] was “inactive”.

As for `CC(C)n1c(/C=C/[C@@H](O)C[C@@H](O)CC(=O)O)c(-c2ccc(F)cc2)c2ccccc21`, in assay [1], the Potency result was “inactive”.
